High-throughput results as filed in PubChem.
The sample as a whole holds a higher share of hits than the screen did.
IMPase Li inh – IMPase inhibition in cells with lithium potentiation. CHO-M1 cells, IP1 TR-FRET (IP-One), carbachol + lithium. Potency, µM (doses to about 59.4 µM), hits mostly inhibitors. AID 1457. 210,000 tested, 0.35% active;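 note: IP1 builds up when IMPase is blocked and the TR-FRET signal falls; nearly all actives have a fitted effect of over 50% in size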
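IP1 accumulation measured by competitive TR-FRET in lysed CHO-M1 cells after 30 min compound exposure at 37C, with a small lithium addition to potentiate weak responses. Hill-equation AC50 from ratio and donor-channel data.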
IMPase inh – cell-permeable inhibitors of inositol monophosphatase (IMPase) | 120,000 tested, under 10 active | AID 901 | inhibition (IP1 accumulation), % at 46.1 µM | CHO-M1 cells, IP1 accumulation, HTRF TR-FRET ratio; active = well fitted curve in the direction sought with a large enough effect in the signal ratio, not every such curve was filed as active; inconclusive = small, poorly fitted or top-dose-only effect, or a change in a side signal; inactive = no such curve, though single readings can be large or run the other way; the % refers to the signal ratio;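 note: cells stimulated with carbachol in lithium chloride buffer; higher means more IMPase inhibition seen as more IP1 and lower FRET ratio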
Target sequence (P97697 whole entry, looked up): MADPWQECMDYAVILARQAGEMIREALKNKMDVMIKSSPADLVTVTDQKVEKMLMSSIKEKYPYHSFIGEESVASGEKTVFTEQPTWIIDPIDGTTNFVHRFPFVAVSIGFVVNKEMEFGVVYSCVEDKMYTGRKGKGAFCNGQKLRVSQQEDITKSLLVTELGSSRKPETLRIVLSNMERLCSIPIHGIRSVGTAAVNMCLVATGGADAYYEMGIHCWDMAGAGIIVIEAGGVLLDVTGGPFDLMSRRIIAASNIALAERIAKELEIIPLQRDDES
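The IP-One HTRF competitive assay in carbachol-stimulated CHO-M1 cells quantifies cellular IP1. Compounds spanned up to 46 uM final, and activity is expressed as AC50 from concentration-response fits of the ratio and donor data.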
12-hLO inh – inhibitors of human 12-lipoxygenase (ALOX12) | P18054 | purified 12-hLO, xylenol orange hydroperoxide absorbance | Potency, µM (top dose mostly 57.1 µM), hits mostly inhibitors | 150,000 tested, 0.12% active; note: nearly all actives have a fitted effect of over 55% in size
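Lipoxygenase turnover measured by absorbance at 573 and 405 nm after Fe-XO development. Human 12hLO 150 nM, arachidonate 40 uM, pH 7.0 Hepes buffer with detergent; 15 min compound preincubation, 30 min reaction.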
PNC assembly inh – blocks assembly of the perinucleolar compartment | PC3M PTB-GFP, PNC prevalence imaging, 16 h; stronger effect = lower value | activity change (PNC), negative = inhibition, % at 10 µM | 140,000 tested, 3.1% active | AID 2417;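 active = readout at or below -70, meaning at least 70% loss of cells showing the perinucleolar compartment, a nuclear body marking cancer cells; inconclusive = readout between -30 and a set limit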
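Compounds are pinned in duplicate onto adhered PC3M cells stably expressing GFP-tagged PTB and incubated 16 h at 37 C. Cells are then fixed, nuclei stained with Hoechst, and PNC-positive cells counted.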
Of the large screens only hits and unclear results are named; the others gave an inactive call. Unless noted, calls come from the whole dose curve; as a rule, active = well fitted curve in the direction sought with a large enough effect; inconclusive = small, poorly fitted or top-dose-only effect, or another doubt; inactive = no such curve, though single readings can be large; an effect the other way counts as inactive or inconclusive.

CCC(=O)/C=C1/Sc2ccccc2N1CC	none
Cc1ccc2[nH]c3c(=S)nc[nH]c3c2c1	IMPase Li inh 12.6µM, IMPase inh inconclusive
N#CNC(=Nc1cccc(F)c1)SCc1cccc(F)c1	none (no result: IMPase inh)
Cc1ccc(/C=N/NC(=O)c2nn(C)cc2Cl)cc1	none (no result: IMPase inh)
O=C(CSCc1ccc(Cl)cc1)Nc1ccc(S(=O)(=O)N2CCOCC2)cc1	PNC assembly inh inconclusive (no result: IMPase inh)
Cc1ccn2cc(CCNC(=O)Cc3cccs3)nc2c1	none (no result: IMPase inh, 12-hLO inh, PNC assembly inh)
COc1ccc2c(C)cc(SCC#N)nc2c1	none
CCOC(=O)Cc1csc(SCn2nnc3ccccc3c2=O)n1	none
CC1(C)CC(=O)C(Sc2ccc(Br)cc2)=C(O)C1	none (no result: IMPase inh, 12-hLO inh, PNC assembly inh)
CCOC(=O)C(C)Sc1nc2c([nH]c3ccccc32)c(=O)n1C (stereo unspecified)	PNC assembly inh -119
CCOC(=O)c1sc2nc(N3CCOCC3)c3c(c2c1N)CCCC3	PNC assembly inh inconclusive
O=C(NC(=S)Nc1ccc(O)cc1)c1ccccc1Cl	none (no result: IMPase inh, 12-hLO inh, PNC assembly inh)
CCN(CC)S(=O)(=O)c1cccc(C(=O)Oc2cccc(NC(=O)c3cccs3)c2)c1	PNC assembly inh -108 (no result: IMPase inh)
CC(C)C[C@H](NC(=O)[C@H](CCCCN)NC(=O)[C@H](CCCNC(=N)N)NC(=O)[C@H](C)NC(=O)[C@H](CO)NC(=O)[C@H](CCCCN)NC(=O)[C@H](CCCNC(=N)N)NC(=O)[C@H](C)NC(=O)CNC(=O)[C@@H](NC(=O)[C@H](Cc1ccccc1)NC(=O)CNC(=O)CNC(=O)[C@@H](N)Cc1ccccc1)[C@H](C)O)C(=O)N[C@@H](C)C(=O)N[C@@H](CC(N)=O)C(=O)N[C@@H](CCC(N)=O)C(=O)O	none (no result: IMPase inh, 12-hLO inh, PNC assembly inh)
CCOCCOCC	none (no result: IMPase inh, PNC assembly inh)
COc1ccc2c(C)cc(SCc3c(C)noc3C)nc2c1	PNC assembly inh -111
Cc1ccc(C(=O)Nc2nc(C)c(C(=O)Nc3ccc4c(c3)CCC4)s2)cc1	PNC assembly inh -89
COC(=O)N[C@@H](c1ccc(Br)cc1)C(C(=O)OC)C(=O)OC	none (no result: IMPase inh, 12-hLO inh, PNC assembly inh)
Cc1ccc(NC(=O)Cn2nc(C(F)(F)F)c3c2CCCC3)cc1	none (no result: IMPase Li inh, 12-hLO inh, PNC assembly inh)
Cn1cc(Cl)c(C(=O)N/N=C/c2ccc(OS(=O)(=O)c3ccccc3)cc2)n1	PNC assembly inh -100.0
CCn1c(SCC(=O)c2c(N)n(C)c(=O)n(C)c2=O)nnc1-c1ccccc1	none (no result: IMPase inh)
Cc1c(Br)c([N+](=O)[O-])nn1CC(=O)Nc1ccc(Cc2ccncc2)cc1	PNC assembly inh -93 (no result: IMPase inh)
COC(=O)[C@@]1(Cc2ccc(OC)cc2)[C@H]2c3cc(C(=O)N4CCCC4)n(CCN4CNCC4=O)c3C[C@H]2CN1C(=O)c1ccccc1	none (no result: IMPase inh, PNC assembly inh)
COc1ccccc1NC(=O)C1CCCN(c2nc(C)cc(C)n2)C1 (stereo unspecified)	none
Cc1ccc(N2CCCn3c2nc2c3c(=O)n(CCN3CCOCC3)c(=O)n2C)cc1	none
CCOC(=O)N1CCC(NC(=O)CCC(=O)N2CC(C)Oc3ccccc32)CC1 (stereo unspecified)	PNC assembly inh inconclusive
N#Cc1nc(-c2ccco2)oc1N1CCN(c2cccc(Cl)c2)CC1	PNC assembly inh -82
Cc1cccc(C)c1NC(=O)N1C2CCCC1CC(NC(=O)C(C)(C)C)C2 (stereo unspecified)	PNC assembly inh -96
CCCCOC(=O)CNc1n[nH]c(=S)[nH]c1=O	IMPase Li inh 4µM, IMPase inh inconclusive, PNC assembly inh inconclusive
Cc1cc(C(=O)N2CCCCCC2)cs1	PNC assembly inh -124
Cc1nc(C2CC(=O)OC23CCCCC3)cs1 (stereo unspecified)	none
CCCCOC(=O)/C(=C/c1cn(C)c2ccccc12)NC(=O)c1ccc(OC)cc1	PNC assembly inh -93.3 (no result: IMPase inh)
COc1ccc(Oc2ncc3nc(CCc4ccccc4)c(=O)n(C[C@H]4CCCO4)c3n2)cc1	none (no result: IMPase inh, 12-hLO inh, PNC assembly inh)
Oc1ccc(O)c(-c2cnns2)c1	none (no result: IMPase inh)
CCOC(=O)/C(=C/c1ccccc1)NC(=O)c1ccco1	IMPase inh inconclusive, PNC assembly inh -81
CCc1cccc(CC)c1-n1c(SCC(=O)c2c(N)n(C)c(=O)n(C)c2=O)nnc1-c1cccnc1	IMPase Li inh inconclusive, PNC assembly inh -134 (no result: IMPase inh)
CCOC(=O)c1nn(-c2ccc(F)cc2)c2nc(-c3ccccc3)c(C#N)c(=O)n12	none (no result: IMPase inh)
C/C(=N\N=C1\NC(=O)CC(C(=O)O)S1)c1cccs1 (stereo unspecified)	PNC assembly inh -106
Nc1c(C(=O)NCc2ccco2)sc2nc(N3CCOCC3)c3c(c12)CCCC3	IMPase Li inh 10µM
COC(=O)c1ccc(OC(=O)CCN2C(=O)C3C4c5ccccc5C(c5ccccc54)C3C2=O)cc1 (stereo unspecified)	none
CN(C)CCn1c(CO)nc2c1c(=O)n(C)c(=O)n2C	none (no result: IMPase inh, PNC assembly inh)
Cc1nn(-c2ccccc2)c(C)c1NC(=O)COc1ccc(C#N)cc1	PNC assembly inh -80.4 (no result: IMPase inh)
CCOC(=O)CNC(=O)CSc1ncnc2c1cnn2-c1ccc(OC)cc1	none
CCC(=O)Nc1cc2nn(-c3ccc(OC)cc3)nc2cc1C	IMPase Li inh 11µM, PNC assembly inh inconclusive
O=C(Nc1nccs1)c1ccc(COc2ccccc2Br)o1	PNC assembly inh -88
CCOc1ccc(Cc2nc(N)nc(N)n2)cc1	PNC assembly inh -100.0
COc1ccc(CNC(=O)c2csc(Cc3ccc(Cl)cc3)n2)cc1	PNC assembly inh -106
O=C(COC(=O)c1cnccn1)c1ccc(OC(=O)c2ccccc2)cc1	PNC assembly inh -126
CC(=O)OCC1O[C@@H](O[C@@H]2C[C@H]3C(C)(C)[C@H](OC(C)=O)CC[C@]3(C)[C@H]3CC[C@]45C[C@]4(CC[C@H]5[C@@H](C)C[C@@H](O)[C@H](O)C(C)(C)O)[C@@]32C)[C@H](O)[C@@H](O)[C@@H]1O (stereo partly specified)	PNC assembly inh -115 (no result: IMPase inh)
CCN(CC)S(=O)(=O)c1ccc(C(=O)Nc2cc3oc4ccccc4c3cc2OC)cc1	none (no result: IMPase inh)
CC1=C(C(=O)OC(C)C)C(c2c[nH]c3ccccc23)n2ncnc2N1 (stereo unspecified)	PNC assembly inh -105.8
COC(=O)c1ccc(Oc2c(C)oc3c(CN4CCN(C)CC4)c(O)ccc3c2=O)cc1	IMPase Li inh 13µM
CCOC(=O)CSc1nnc(-c2ccccc2NC(=O)c2ccccc2)o1	IMPase Li inh 11µM, PNC assembly inh inconclusive
CCCOc1ccc(Cc2nc(N)nc(N)n2)cc1	none
Cc1ccc(SCCC(=O)NCC2CCCO2)cc1 (stereo unspecified)	PNC assembly inh -115
N#Cc1c(SCC(=O)OCc2ccccc2)nsc1SCC(=O)OCc1ccccc1	PNC assembly inh -101
c1ccc(-c2cc(N3CCCCC3)nc(-c3ccccc3)n2)cc1	PNC assembly inh inconclusive
Cc1cccc(C)c1NC(=O)C[N+](C)(C)C	none (no result: PNC assembly inh)
CCCS(=O)(=O)NCCc1cc2cc(C)c(C)cc2[nH]c1=O	PNC assembly inh -100.0
O=C(O)Cn1nc(C(F)(F)F)c2c1CCCC2	none (no result: IMPase inh, 12-hLO inh, PNC assembly inh)
S=C1NCCc2ccccc2C1c1ccccc1 (stereo unspecified)	IMPase inh inconclusive, 12-hLO inh 28.2µM
CN(C)c1ccc(/C=c2/sc3n(c2=O)NC2(c4ccccc4)N(C)C(=O)N(C)C2(c2ccccc2)N=3)cc1 (stereo unspecified)	PNC assembly inh -83.7 (no result: IMPase inh)
CCN(CC)CC(=O)Nc1ccccc1SCC(=O)Nc1ccsc1C(=O)OC	none (no result: IMPase inh, 12-hLO inh, PNC assembly inh)
Cc1c(N2C(=O)c3ccc4c5c(ccc(c35)C2=O)CC4)c(=O)n(-c2ccccc2)n1C	IMPase Li inh inconclusive, PNC assembly inh -92
Nc1nc(C2CC(=O)OC23CCCCC3)cs1 (stereo unspecified)	PNC assembly inh -119
CC(C)c1nnc(SCC(=O)Nc2ccc3c(c2)OCO3)n1C	PNC assembly inh -100
N#CNC(=Nc1cccc(F)c1)SCc1ccccc1	PNC assembly inh -103 (no result: IMPase inh)
COc1ccc(-n2nc3cc(C)c(NC(=O)c4ccc(-c5ccc(Cl)cc5)o4)cc3n2)cc1	none (no result: IMPase Li inh, 12-hLO inh, PNC assembly inh)
O=C(NCc1nc2ccccc2[nH]1)c1cccs1	PNC assembly inh -87
